Here are results for twelve compounds from PubChem BioAssay (EPA / NIEHS).

Molecules are shown by their SMILES. Records with an inconclusive call do not appear. Calls of active or inactive are those of the source. The calls were made as follows, unless noted: active = hit-call score of the fitted dose curve at least 0.9, where 1 is the maximum; inconclusive = response in the unintended direction; inactive = score below 0.9.

Experiment [1] can be described thus: Tanguay_ZF_120hpf_SNOU_legacy: (Legacy) Oregon State University Tanguay Lab 120 Hour Post-fertilization zebrafish Assay for Snout Malformation (AID 2283637). The gist of the method:
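Dechorionated tropical 5D wild-type zebrafish embryos exposed statically from 6 to 120 hpf at 28C, one per well, in 0.64% DMSO. Snout malformation scored as present/absent by brightfield at 120 hpf; dead embryos not scored.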

Experiment [2] can be described thus: Tanguay_ZF_120hpf_PE_legacy: (Legacy) Oregon State University Tanguay Lab 120 Hour Post-fertilization zebrafish Assay for Pericardial Edema (AID 2283640).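 As to AC50: potency for increased incidence of pericardial edema versus DMSO baseline.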 In a few lines: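 Static waterborne exposure, 5D wild-type embryos, 28C, to 120 hpf; final DMSO 0.64% (vol/vol). Binary PE call at 120 hpf by brightfield; fitted upward vs DMSO baseline. 5uM trimethyltin chloride as positive control.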

A short description of experiment [3]: Tanguay_ZF_120hpf_BRAI_legacy: (Legacy) Oregon State University Tanguay Lab 120 Hour Post-fertilization zebrafish Assay for Brain Malformation (AID 2283641). The gist of the method: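 Read-out: binary brain morphology call at 120 hpf (brightfield), fitted in gain-of-signal direction vs DMSO. Wild-type Tropical 5D embryos, static exposure, 28C, 0.64% DMSO final; 5uM trimethyltin chloride as positive control.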

Experiment [4] is described as follows: Tanguay_ZF_120hpf_SOMI_legacy: (Legacy) Oregon State University Tanguay Lab 120 Hour Post-fertilization zebrafish Assay for Somite Malformation (AID 2283647). The gist of the method: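 Binary brightfield scoring of somite defects at 120 hpf in 5D wild-type larvae; one dechorionated embryo per well, static exposure from 6 hpf, 28C, sealed and dark. Final DMSO 0.64%; trimethyltin chloride 5uM positive control.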

A short description of experiment [5]: Tanguay_ZF_120hpf_PFIN_legacy: (Legacy) Oregon State University Tanguay Lab 120 Hour Post-fertilization zebrafish Assay for Pectoral Fin Malformation (AID 2283648).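 Also: each larva judged yes or no for fin defect by brightfield with dead larvae skipped.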 In a few lines: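 Dechorionated Tropical 5D wild-type zebrafish embryos, one per well, statically exposed from 6 to 120 hpf at 28C with 0.64% DMSO final. Pectoral fin malformation scored present/absent by brightfield at 120 hpf; not scored in dead embryos.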

Experiment [6] is described as follows: Tanguay_ZF_120hpf_CFIN_legacy: (Legacy) Oregon State University Tanguay Lab 120 Hour Post-fertilization zebrafish Assay for Caudal Fin Malformation (AID 2283649). The gist of the method: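 Dechorionated 5D wild-type zebrafish, static exposure 6–120 hpf, 28C, sealed and dark, 0.64% v/v DMSO final. Binary fin-malformation call at 120 hpf, brightfield; gain of signal vs DMSO baseline.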

Experiment [7] is described as follows: Tanguay_ZF_120hpf_PIG_legacy: (Legacy) Oregon State University Tanguay Lab 120 Hour Post-fertilization zebrafish Assay for Pigmentation Malformation (AID 2283650). In a few lines: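 Dechorionated Tropical 5D wild-type embryos, one per well from 6 hpf, statically exposed at 28C in the dark until 120 hpf, 0.64% DMSO final. Pigmentation scored present/absent by brightfield microscopy; dead embryos not scored; fitted versus DMSO.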

Experiment [8] in a line: Tanguay_ZF_120hpf_CIRC_legacy: (Legacy) Oregon State University Tanguay Lab 120 Hour Post-fertilization zebrafish Assay for Circulatory Malformation (AID 2283651). In a few lines: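 Read-out: presence or absence of circulatory malformation at 120 hpf, scored by brightfield microscopy, fitted in the gain-of-signal direction against DMSO baseline. Wild-type 5D larvae were exposed from 6 hpf after enzymatic chorion removal.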

Read-out in experiment [9]: solute carrier (SLC22A6), SLC22A6 (gene 9356)
In words: LTEA_HepaRG_SLC22A6: Life Technologies and Expression Analysis (LTEA) Assay for solute carrier (SLC22A6) using HepaRG (AID 2283653; active = hit-call score of the fitted dose curve at least 0.9, where 1 is the maximum; inactive = score below 0.9). Conditions: mRNA level, 48 h; actives raise or lower the signal. In a few lines:
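HepaRG, human liver line; 48 h chemical exposure; 8-pt half-log series from 100 uM in 0.5% DMSO, duplicate wells. Readout: TaqMan qRT-PCR of SLC22A6 mRNA, housekeeping-normalised; bidirectional curve fit vs DMSO baseline.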

A short description of experiment [10]: Tanguay_ZF_120hpf_SWIM_legacy: (Legacy) Oregon State University Tanguay Lab 120 Hour Post-fertilization zebrafish Assay for Swim Bladder Malformation (AID 2283654).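 Also: swim bladder malformation in each larva scored yes or no under brightfield.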 In a few lines: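 Dechorionated wild-type Tropical 5D zebrafish embryos, one per well from 6 hpf, were statically exposed at 28C until 120 hpf in 0.64% DMSO. Swim bladder malformation scored as present/absent by brightfield microscopy; not scored in dead larvae.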

Experiment [11] in a line: Tanguay_ZF_120hpf_TRUN_legacy: (Legacy) Oregon State University Tanguay Lab 120 Hour Post-fertilization zebrafish Assay for Truncated Body (AID 2283655). The gist of the method:
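Whole-embryo zebrafish screen: dechorionated 5D embryos, static exposure 6–120 hpf, 28C, sealed foil-covered plates, 0.64% DMSO. Binary truncation call; gain of signal versus DMSO baseline.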

Read-out in experiment [12]: solute carrier (SLC10A1), SLC10A1 (gene 6554)
Kind of experiment: LTEA_HepaRG_SLC10A1: Life Technologies and Expression Analysis (LTEA) Assay for solute carrier (SLC10A1) using HepaRG (AID 2283657; active = hit-call score of the fitted dose curve at least 0.9, where 1 is the maximum; inactive = score below 0.9). Conditions: mRNA level, 48 h; actives raise or lower the signal. The gist of the method:
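HepaRG cells (single lot) exposed 48 h in serum-free induction medium, 8-point half-log series from 100 uM top in 0.5% DMSO, duplicate. SLC10A1 mRNA by qRT-PCR normalised to ACTB, GAPDH, POLR2A; bidirectional fit versus DMSO.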

Read-out in experiment [13]: Broad substrate specificity ATP-binding cassette transporter ABCG2 (Homo sapiens) (UniProt Q9UNQ0)
Kind of experiment: CLD_ABCG2_6hr: CellzDirect (CLD) Gene Expression Assay for ABC Transporter (ABCG2) at 6 hours (AID 2283660). The gist of the method: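 Primary human hepatocytes dosed daily with chemicals at multiple concentrations (0.2% DMSO vehicle), harvested 6 h after dosing. ABCG2 mRNA induction read by quantitative nuclease protection assay (qNPA) chemiluminescence; gain of signal fitted against DMSO baseline.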

A short description of experiment [14]: Tanguay_ZF_120hpf_EYE_legacy: (Legacy) Oregon State University Tanguay Lab 120 Hour Post-fertilization zebrafish Assay for Eye Malformation (AID 2283636). The gist of the method:
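Dechorionated Tropical 5D zebrafish embryos, one per well from 6 hpf, static exposure to 120 hpf at 28C, 0.64% DMSO. Eye malformation scored present/absent by brightfield; dead embryos not scored.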

A short description of experiment [15]: Tanguay_ZF_120hpf_JAW_legacy: (Legacy) Oregon State University Tanguay Lab 120 Hour Post-fertilization zebrafish Assay for Jaw Malformation (AID 2283638). In a few lines:
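Binary jaw-malformation calls at 120 hpf by brightfield imaging; DMSO (0.64% v/v) = baseline. Embryos: 5D wild-type, pronase-dechorionated, one per well from 6 hpf, static exposure, 28C, sealed, dark.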

Read-out in experiment [16]: kallikrein-3 (KLK3), KLK3 (gene 354)
In words: LTEA_HepaRG_KLK3: Life Technologies and Expression Analysis (LTEA) Assay for kallikrein-3 (KLK3) using HepaRG (AID 2283652; active = hit-call score of the fitted dose curve at least 0.9, where 1 is the maximum; inactive = score below 0.9). Conditions: mRNA level, 48 h; actives raise or lower the signal. The gist of the method:
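Differentiated human HepaRG cells in serum-free induction medium exposed 48 h in duplicate, eight-point half-log series from 100 uM in 0.5% DMSO. KLK3 mRNA by qRT-PCR, normalised to ACTB, GAPDH, POLR2A; bidirectional fit versus DMSO.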

Read-out in experiment [17]: matrix metalloproteinase-1 (MMP1), MMP1 (gene 4312)
Kind of experiment: LTEA_HepaRG_MMP1: Life Technologies and Expression Analysis (LTEA) Assay for matrix metalloproteinase-1 (MMP1) using HepaRG (AID 2283658; active = hit-call score of the fitted dose curve at least 0.9, where 1 is the maximum; inactive = score below 0.9). The settings on record: mRNA level, 48 h; actives raise or lower the signal. In a few lines: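 MMP1 transcript read by TaqMan qRT-PCR (Fluidigm array) after 48 h chemical exposure of HepaRG cells in serum-free induction medium. Eight-point half-log series, top 100 uM, 0.5% DMSO vehicle. Bidirectional curve fit against DMSO baseline.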

Experiment [18] relates to Thyroperoxidase (TPO), gene 54314. In words: CCTE_Simmons_AUR_rTPO: CCTE's Amplex UltraRed Assay for Thyroperoxidase (TPO) Inhibition, Simmons Lab (AID 2283662).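 Also: potency for loss of signal meaning inhibition of peroxidase activity.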 In a few lines: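 Cell-free peroxidase activity assay using rat thyroid gland microsomes with excess H2O2 (300 uM) and 25 uM Amplex UltraRed. Compounds tested from 5 nM to 87.5 uM; fluorescence measured after 30 min at 37C, analysed relative to DMSO baseline.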

Experiment [19] can be described thus: Tanguay_ZF_120hpf_NC_legacy: (Legacy) Oregon State University Tanguay Lab 120 Hour Post-fertilization zebrafish Assay for Notochord and Tail Malformation (AID 2283656). The gist of the method: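 Dechorionated Tropical 5D wild-type zebrafish embryos, one per well from 6 hpf, statically exposed to 120 hpf at 28C in 0.64% DMSO final. Notochord distortion scored present/absent by brightfield; dead embryos excluded.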

Broad substrate specificity ATP-binding cassette transporter ABCG2 (Homo sapiens), sequence (Q9UNQ0 whole entry, looked up): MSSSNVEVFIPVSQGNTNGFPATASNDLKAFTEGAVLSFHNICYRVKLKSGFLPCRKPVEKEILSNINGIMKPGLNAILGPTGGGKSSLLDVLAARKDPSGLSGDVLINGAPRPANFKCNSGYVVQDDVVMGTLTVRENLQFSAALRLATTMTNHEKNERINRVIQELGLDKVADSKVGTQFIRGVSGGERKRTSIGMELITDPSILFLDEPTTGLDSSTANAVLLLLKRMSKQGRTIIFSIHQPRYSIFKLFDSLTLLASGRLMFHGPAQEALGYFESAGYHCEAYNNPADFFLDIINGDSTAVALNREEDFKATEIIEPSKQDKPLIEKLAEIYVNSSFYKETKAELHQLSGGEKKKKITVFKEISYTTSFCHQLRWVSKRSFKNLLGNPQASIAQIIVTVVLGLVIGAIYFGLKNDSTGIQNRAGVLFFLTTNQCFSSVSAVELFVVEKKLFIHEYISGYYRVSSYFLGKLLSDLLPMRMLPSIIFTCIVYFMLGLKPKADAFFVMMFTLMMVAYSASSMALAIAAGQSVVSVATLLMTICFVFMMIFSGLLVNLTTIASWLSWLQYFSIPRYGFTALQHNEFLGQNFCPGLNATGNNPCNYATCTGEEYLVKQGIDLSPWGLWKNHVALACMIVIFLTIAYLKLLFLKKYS

A word on the AC50: it is the concentration giving half of the maximal activity seen. For `S=C(S)NCCNC(=S)S.[Mn+2].[S-]C([S-])=NCCN=C([S-])[S-].[Zn+2]`, the result in [1], in [2], in experiment [3], in experiment [4], in experiment [5] and in experiment [6] was inactive. Also, the result in experiment [7], in experiment [8], in [9], in experiment [10], in experiment [11] and in experiment [13] was inactive. Besides, the half-maximal activity concentration (AC50) in [12] was 1.74 µM (active).
`C[C@]12C[C@H](O)[C@H]3[C@@H](CCC4=CC(=O)CC[C@@]43C)[C@@H]1CC[C@@H]2C(=O)CO`: the call in experiment [14], in experiment [2], in experiment [4], in experiment [6], in experiment [7] and in experiment [8] was inactive. The compound was called inactive in [11].
As for `O=C(O)C1(C(=O)Nc2ccc(Cl)cc2Cl)CC1`, the compound was classed as inactive in experiment [15], in [3], in [4], in experiment [5], in [6] and in [7]. Also, the outcome in experiment [8], in experiment [10], in [11] and in experiment [13] was inactive. In addition, the AC50 in experiment [2] is 41.9 µM (active).
With `S=C([S-])NCCNC(=S)[S-].[Mn+2]`, the outcome in [1], in [2], in [3], in experiment [4], in [5] and in experiment [6] was inactive. For the same compound, the result in experiment [7], in experiment [8], in experiment [16], in experiment [9], in experiment [10] and in experiment [11] was inactive. Also, the compound was called inactive in experiment [17]. For the same compound, the AC50 in experiment [12] was 9.93 µM (active); in [18], 12.6 µM (active).
Take `CN(C)C(=O)Nc1ccc(Cl)c(Cl)c1`: the call in experiment [2], in experiment [3], in experiment [4], in experiment [5], in experiment [6] and in experiment [7] was inactive. For the same compound, the compound was called inactive in experiment [8], in experiment [9], in experiment [10] and in [17]. The AC50 in [12] was 52.8 µM (active); in [18] it was 36.6 µM (active).
For `CC(C)(C)[C@@H](O)[C@@H](Cc1ccc(Cl)cc1)n1cncn1`, the AC50 is 10.5 µM (active) in experiment [1] and 45.9 µM (active) in experiment [2]. Further, the result in [3], in experiment [4], in experiment [5], in experiment [6], in experiment [7] and in experiment [8] was inactive. For the same compound, the call in experiment [10], in experiment [11] and in experiment [13] was inactive.
As for `CCOC(=O)C(C)Oc1ccc(Oc2nc3ccc(Cl)cc3o2)cc1` (stereo unspecified), the compound was called inactive in experiment [14], in [2], in experiment [3], in experiment [4], in experiment [5] and in [7]. Also, the outcome in experiment [8], in experiment [10] and in experiment [11] was inactive. Also, the AC50 in experiment [18] was 43.6 µM (active).
For the compound `CC(=O)[C@H]1CC[C@H]2[C@@H]3CCC4=CC(=O)CC[C@]4(C)[C@H]3CC[C@]12C`, the compound was called inactive in [14], in experiment [15], in [2], in [3], in experiment [4] and in experiment [5]. Moreover, the call in [6], in experiment [7], in experiment [8], in [10] and in experiment [11] was inactive.
Consider `CCCCOC(=O)[C@@H](C)Oc1ccc(Oc2ccc(C(F)(F)F)cn2)cc1`, for which the call in experiment [14], in [2], in experiment [3], in [4], in [5] and in experiment [11] was inactive. The compound was classed as inactive in [13].
As for `OB(O)O`, the compound was called inactive in experiment [2], in experiment [3], in experiment [4], in experiment [5], in experiment [6] and in experiment [7]. Besides, the compound was called inactive in [8], in experiment [10], in experiment [11], in [19] and in experiment [13].
On to `COC(=O)c1ccccc1C(=O)O`, for which the compound was called inactive in [15], in experiment [2], in experiment [3], in experiment [4], in experiment [6] and in experiment [7]. For the same compound, the call in experiment [8], in [16], in [9], in experiment [10], in experiment [11] and in experiment [12] was inactive. Moreover, the compound was classed as inactive in experiment [17] and in [13].
For the compound `O=C(c1ccccc1)C1CCCCC1`, the outcome in [2], in experiment [3], in [4], in experiment [5], in experiment [6] and in experiment [7] was inactive. For the same compound, the compound was classed as inactive in experiment [8], in [10] and in experiment [11].
